Reference: the OligoGym collection

Each sequence was assayed against MFNG (assay: pooled miR-30 sensor sort-seq; sequence = guide strand). Conditions: shRNA.

In order of rising sensor-assay potency score (higher = more potent):
1. TTGCGATTGATGCAGAAGCCAG  -1.46
2. TAGTTGTCATCGTCCACATGGC  -0.357
3. TTGCACTCAATGATATAGCCCA  -0.194
4. AATGAAGACATCGTGTAGCTGT  0.421

These sequences were tested against MFRP in the same assay as above. Conditions: shRNA.

In order of falling sensor-assay potency score (higher = more potent):
1. TCAAACTTGCACTCGTCCTGAG  0.173
2. TGAAGTTGTGGAACTGTAGTTC  0.0577
3. TGGAACTGTAGTTCTATGCTGT  -0.0204
4. TGTAGTTCTATGCTGTGTCCGG  -0.086
5. TATGCTGAGGGCTTCGATCTTG  -0.113
6. TACTGCTGCAGGTAGCTGGGAG  -0.172
7. TTGCAGAACTCGGTCTTGCTCG  -0.303
8. TAGTTCTATGCTGTGTCCGGCA  -0.362
9. TGGTGTTGTAGCTCAGACCGAG  -0.523
10. TTGGTGAGGGTACTGCTGCAGG  -0.958
11. TGTCCTAAACAGCACAGCCAGC  -1.58
12. TTGTCATCGCTGCCATCGGTGC  -1.66

Each sequence was assayed against MIA in the same assay as above. Conditions: shRNA.

In order of rising sensor-assay potency score (higher = more potent):
1. TGGTCCGCACACAGCTTCCGGT  -1.49
2. TCAGGGTCTGGTCCTCTCGGAC  -1.41
3. TGGTCCTCTCGGACAATGCTAC  -1.39
4. TGTCTGTCTTCACATCGACTTT  -1.3
5. TCTCGGACAATGCTACTGGGGA  -1.23
6. TTTGCCAGGTTTCAGGGTCTGG  -1.17
7. TTGGGCATAGGACCACCCCTGA  -1.13
8. TTTGTCTGTCTTCACATCGACT  -0.999
9. TGAATGGTCAGGAATCGGCAGT  -0.833
10. TAGTAATCTCCCTGAACGCTGC  -0.496
11. ATTTGTCTGTCTTCACATCGAC  -0.34
12. TTCAGGGTCTGGTCCTCTCGGA  -0.169

What follows are sequences tested against MIB1 in the same assay as above. Conditions: shRNA.

In order of falling sensor-assay potency score (higher = more potent):
1. TTCAACTACTGCTCGACACTGC  0.708
2. TTTAGCAACATCTCCATTGGCA  0.277
3. TTGACCACTGACTTTTTCCTTA  0.24
4. TTTACATCCACATCTGGTCTTT  0.23
5. ATTGACATTGGTATTATCCTTG  0.229
6. TAGAAGTTTAATTCGTTCCAGG  0.00519
7. ATTGGTATTATCCTTGTCCTTT  -0.409
8. TTAACTCATCAGAACTTCCAAC  -0.501
9. TTAAAGTCTCAAACATTCCATC  -0.848
10. TTTAGATAGTAAAACACGCATT  -0.883
11. TTCCTTATGACACTTTGCCAGT  -1
12. TATGCTGTCGTTCAACAGCAAG  -1.72
